Drawing on PubChem BioAssay (Tox21), this text covers Potency for eight compounds.

Each structure is given as a SMILES string. Several values for one entry are separate records, joined by “and”; a condition that tells them apart may be missing. Identical values can stand only once. Results filed as inconclusive are left out. Some structures have more than one record in an assay (separate samples or runs), and their calls can disagree. Activity calls are given as the source filed them. Unless noted, calls follow the shape of the full dose curve.

Assay [1] is described as follows: Nuclear factor erythroid 2-related factor 2/antioxidant responsive element (Nrf2/ARE) small molecule agonists: qHTS cell viability counter screen in human keratinocytes (AID 1919968; active = well fitted curve in the direction sought with a large enough effect in the repeat runs; an effect the other way counts as inactive or inconclusive; also: nearly all actives have a fitted effect of over 55% in size; also: potency is read from the fitted curve at half-maximal effect). The gist of the method:
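Cells of the KeratinoSens line were plated at 1,500 per well and left for 5 h before compound transfer from DMSO stocks. After a 23 h incubation (37 C, 5% CO2), CellTiter-Fluor was added. Signal was taken as fluorescence intensity 1 h later.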

In assay [2] the target is Gonadotropin-releasing hormone receptor (Homo sapiens) (UniProt P30968). The experiment in a line: Human gonadotropin-releasing hormone receptor (GnRHR) small molecule agonists, calcium flux assay in GnRHR-HEK293 cells (AID 1920063). Also: nearly all actives have a fitted effect of over 35% in size. The gist of the method:
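Compounds dissolved in DMSO are pin-transferred onto dye-loaded GnRHR-HEK293 cells, which were seeded 18 h before at 37 C/5% CO2. Calcium signal is read as fluorescence intensity at 1 s intervals for 3 min.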
For orientation: Calcium flux is commonly read through the fluorescence of an indicator in the cells.

Assay [3] concerns the target KiSS-1 receptor (Homo sapiens) (UniProt Q969F8). In words: Human kisspeptin (KISS1R) small molecule agonists, calcium flux assay in KISS1R-HEK293 cells (AID 1920064; active = well fitted curve in the direction sought with a large enough effect in the repeat runs; an effect the other way counts as inactive or inconclusive). A digest of the protocol:
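Cell line: HEK293, stable human KISS1R. Dye loading 1 h at 37 C after 18 h culture. Read: kinetic fluorescence, 480/540 nm, 3 min at 1 s intervals.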

The nature of assay [4]: G protein-coupled receptor (GPCR) small molecule agonists, calcium flux assay: HEK293 wild type cell line counter screen (AID 1920065). The gist of the method: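 Tox21 10K compounds, 15 concentrations each in triplicate, pin-transferred in DMSO onto dye-loaded cells; kinetic read at 480/540 nm for 3 min, 1 s intervals.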
Assay [5] in a line: cAMP Responsive Elements (CRE) small molecule agonists, cell-based qHTS assay (AID 1963590). Also: potency is read from the fitted curve at half-maximal effect. A digest of the protocol: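 HEK 293T cells stably bearing CRE-bla were plated at 2,000 cells per well and rested 18 h. Compounds, positive controls or DMSO were added for 3 h at 37 C. LiveBLAzer B/G substrate was then loaded for 2 h at room temperature.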
A short description of assay [6]: cAMP Responsive Elements (CRE) small molecule antagonists, cell-based qHTS assay (AID 1963591; active = well fitted inhibition curve with a large enough effect in the signal ratio in the repeat runs, not every such curve was filed as active; the % refers to the signal ratio). A digest of the protocol:
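First, CRE-bla HEK293T cells settled 18 h at 37 C. Next, compound and 0.25 uM final NKH477 were applied for 3 h. Last, LiveBLAzer B/G substrate was loaded for 2 h at room temperature.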

In assay [7] the target is Beta-2 adrenergic receptor (Homo sapiens) (UniProt P07550). The experiment in a line: Adrenergic beta2 receptor (ADRB2) small molecule antagonists, cell-based qHTS assay (AID 1963592). Also: series mostly up to about 92 µM; nearly all actives have a fitted effect of over 50% in size. A digest of the protocol: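 Assay format: CHO-ADRB2 cells, 18-20hr seeding at 37C/5% CO2, then compound plus 1nM isoproterenol agonist mix for 0.5hr RT. Homogeneous time-resolved fluorescence cAMP detection after 1hr, expressed as 665/615 nm ratio.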
(In qHTS, concentration-response curves come from the screen itself.)

The target in assay [8] is D(2) dopamine receptor (Homo sapiens) (UniProt P14416). In words: Dopamine D2 receptor (DRD2) small molecule antagonists, cell-based qHTS assay (AID 1963595; active = well fitted inhibition curve with a large enough effect in the signal ratio in the repeat runs, with a control signal flat; the % refers to the signal ratio). A digest of the protocol:
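HEK293 cells stably expressing DRD2, preincubated with 0.1 mM Ro20-1724 and compounds 10 min, were stimulated with 200 nM NKH477 plus 12 nM quinpirole for 30 min at room temperature; cAMP measured by HTRF (665/620 nm).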

Assay [9] in a line: p53 small molecule agonists, cell-based qHTS assay with human liver microsomes (AID 1963577).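 Also: p53 response element beta-lactamase reporter cells with liver microsomes plus NADPH.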 A digest of the protocol: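 Steps: plate p53RE-bla cells, incubate 5 h at 37 C; add compound in DMSO; add microsomes (0.5 mg/mL final) and NADPH (0.5 mg/mL final); incubate 16 h at 37 C; add LiveBLAzer, 2 h RT; read fluorescence.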
Assay [10] can be described thus: p53 small molecule agonists, cell-based qHTS assay with rat liver microsomes (AID 1963578). The gist of the method:
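Metabolic activation is supplied by rat liver microsomes with NADPH (each 0.5 mg/mL final). p53RE-bla cells incubate with compound 16 h at 37 C; reporter activity is measured by LiveBLAzer fluorescence.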

The nature of assay [11]: p53 small molecule agonists, cell-based qHTS assay with human liver microsomes: qHTS cell viability counter screen (AID 1963579). Also: nearly all actives have a fitted effect of over 45% in size. Also: potency is read from the fitted curve at half-maximal effect. A digest of the protocol: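 After the 460/530 nm beta-lactamase read, CellTiter-Glo was added to the same wells and luminescence measured after 30 min at room temperature, giving viability of p53RE-bla cells treated 16 h with compounds plus microsomes and NADPH.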

A short description of assay [12]: p53 small molecule agonists, cell-based qHTS assay with rat liver microsomes: qHTS cell viability counter screen (AID 1963580). Also: nearly all actives have a fitted effect of over 45% in size. A digest of the protocol: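 Cytotoxicity counter screen: intracellular ATP read by CellTiter-Glo luminescence in the p53 reporter wells. HCT-116 p53RE-bla cells were treated for 16 h at 37 C alongside rat liver microsomes and NADPH, each 0.5 mg/mL final.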

A short description of assay [13]: p53 small molecule agonists, cell-based qHTS assay: qHTS cell viability counter screen (AID 1963581). Also: nearly all actives have a fitted effect of over 45% in size. A digest of the protocol:
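ATP content measured by luminescence in HCT-116 p53RE-bla cells treated 16 h at 37 C, same wells as the reporter screen.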

The nature of assay [14]: p53 small molecule agonists, cell-based qHTS assay (AID 1963582; active = well fitted activation curve with a large enough effect in the signal ratio in the repeat runs, not every such curve was filed as active; the % refers to the signal ratio). The gist of the method:
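16 h compound exposure (37 C) of p53 response element–bla cells, preceded by 5 h recovery at 37 C/5% CO2; read-out via LiveBLAzer B/G FRET substrate, 2 h RT, fluorescence intensity.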

Assay [15] deals with 5-hydroxytryptamine receptor 2A (Homo sapiens) (UniProt P28223). The experiment in a line: 5-hydroxytryptamine receptor 2A (HTR2A) small molecule antagonists, cell-based qHTS assay (AID 1963586). Also: nearly all actives have a fitted effect of over 45% in size. A digest of the protocol:
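CHO cells stably expressing human HTR2A were plated for 18 h at 37 C, then loaded with calcium dye for 1 h. Compounds were preincubated 5 min at room temperature before DOI (4 nM solution) was added. Kinetic fluorescence was read for 3 min.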

Assay [16] shares this target. In words: 5-hydroxytryptamine receptor 2A (HTR2A) small molecule agonists, cell-based qHTS assay (AID 1963587). Also: nearly all actives have a fitted effect of over 30% in size. The gist of the method: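 Kinetic calcium-flux fluorescence (2 min, 1 sec intervals) after compound addition in agonist mode. HTR2A-CHO cells were cultured 18 h, then dye-loaded 1 h at 37 C.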
The target in assay [17] is Muscarinic acetylcholine receptor M1 (Homo sapiens) (UniProt P11229). The experiment in a line: Cholinergic receptor muscarinic 1 (CHRM1) small molecule antagonists, cell-based qHTS assay (AID 1963588). Also: nearly all actives have a fitted effect of over 40% in size. The gist of the method:
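Compounds were tested at 15 concentrations in three independent runs. Dye-loaded CHRM1-CHO cells were exposed 5 min at room temperature before stimulation by acetylcholine added at 50nM. Intracellular calcium was read kinetically on FDSS for 3 min.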

For assay [18] the target is unchanged. The experiment in a line: Cholinergic receptor muscarinic 1 (CHRM1) small molecule agonists, cell-based qHTS assay (AID 1963589). Also: nearly all actives have a fitted effect of over 35% in size. A digest of the protocol: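 Homogeneous fluorescence calcium flux, agonist mode. Human M1-expressing CHO cells; compound dosed at 15 concentrations, three independent runs; signal sampled every 1 sec.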
Assay [19] addresses Beta-2 adrenergic receptor (Homo sapiens) (UniProt P07550). In words: Adrenergic beta2 receptor (ADRB2) small molecule agonists, cell-based qHTS assay (AID 1963593).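 Also: CHO cells stably overexpressing human ADRB2.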 The gist of the method: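 CHO cells stably over-expressing ADRB2 were plated overnight at 37C, then dosed with compounds plus a stimulation mix containing 100uM IBMX and 25uM Ro-20-1724 for 0.5hr at room temperature. cAMP was measured by HTRF competition, 1hr.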

The target in assay [20] is D(2) dopamine receptor (Homo sapiens) (UniProt P14416). The experiment in a line: Dopamine D2 receptor (DRD2) small molecule agonists, cell-based qHTS assay (AID 1963594). Also: nearly all actives have a fitted effect of over 35% in size. The gist of the method:
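cAMP accumulation in DRD2-HEK293 cells measured by HTRF after 1 h detection; compounds added 10 min before NKH477 (200nM […]) forskolin-analogue stimulation, 30 min at room temperature, with Ro20-1724 present at 0.1 mM final.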

KiSS-1 receptor (Homo sapiens), sequence (Q969F8 whole entry, looked up): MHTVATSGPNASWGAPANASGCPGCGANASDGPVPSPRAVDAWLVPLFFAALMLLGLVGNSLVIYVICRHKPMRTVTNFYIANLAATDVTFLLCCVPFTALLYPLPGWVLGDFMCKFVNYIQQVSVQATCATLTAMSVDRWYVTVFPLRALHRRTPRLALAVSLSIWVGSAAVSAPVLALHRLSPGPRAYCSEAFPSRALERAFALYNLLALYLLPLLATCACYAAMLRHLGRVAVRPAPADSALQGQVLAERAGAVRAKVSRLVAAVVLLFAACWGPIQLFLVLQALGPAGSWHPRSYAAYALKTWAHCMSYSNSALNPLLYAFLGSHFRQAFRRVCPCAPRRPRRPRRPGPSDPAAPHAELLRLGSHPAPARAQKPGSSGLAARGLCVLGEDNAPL
Gonadotropin-releasing hormone receptor (Homo sapiens), sequence (P30968 whole entry, looked up): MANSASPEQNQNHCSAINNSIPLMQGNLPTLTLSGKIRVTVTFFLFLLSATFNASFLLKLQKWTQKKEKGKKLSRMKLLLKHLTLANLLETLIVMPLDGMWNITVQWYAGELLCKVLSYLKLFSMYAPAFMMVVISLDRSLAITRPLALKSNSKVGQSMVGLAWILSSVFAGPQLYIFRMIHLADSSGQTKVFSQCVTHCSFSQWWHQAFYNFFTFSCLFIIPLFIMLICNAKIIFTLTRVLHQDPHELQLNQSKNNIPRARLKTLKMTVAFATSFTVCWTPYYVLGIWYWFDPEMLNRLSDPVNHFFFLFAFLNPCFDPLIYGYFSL
Muscarinic acetylcholine receptor M1 (Homo sapiens), sequence (P11229 whole entry, looked up): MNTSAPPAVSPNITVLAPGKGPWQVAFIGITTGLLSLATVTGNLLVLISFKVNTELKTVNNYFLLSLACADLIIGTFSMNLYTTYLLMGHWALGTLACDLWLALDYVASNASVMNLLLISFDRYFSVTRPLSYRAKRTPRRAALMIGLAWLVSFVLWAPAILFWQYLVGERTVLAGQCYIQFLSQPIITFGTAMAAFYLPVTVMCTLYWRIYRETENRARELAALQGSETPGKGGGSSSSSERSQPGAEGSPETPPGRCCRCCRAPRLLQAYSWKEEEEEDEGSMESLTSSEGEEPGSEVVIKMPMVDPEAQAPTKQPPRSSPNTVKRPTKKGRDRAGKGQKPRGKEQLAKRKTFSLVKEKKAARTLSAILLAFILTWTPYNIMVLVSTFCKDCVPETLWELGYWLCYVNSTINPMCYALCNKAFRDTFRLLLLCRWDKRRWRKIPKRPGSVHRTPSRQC
5-hydroxytryptamine receptor 2A (Homo sapiens), sequence (P28223 whole entry, looked up): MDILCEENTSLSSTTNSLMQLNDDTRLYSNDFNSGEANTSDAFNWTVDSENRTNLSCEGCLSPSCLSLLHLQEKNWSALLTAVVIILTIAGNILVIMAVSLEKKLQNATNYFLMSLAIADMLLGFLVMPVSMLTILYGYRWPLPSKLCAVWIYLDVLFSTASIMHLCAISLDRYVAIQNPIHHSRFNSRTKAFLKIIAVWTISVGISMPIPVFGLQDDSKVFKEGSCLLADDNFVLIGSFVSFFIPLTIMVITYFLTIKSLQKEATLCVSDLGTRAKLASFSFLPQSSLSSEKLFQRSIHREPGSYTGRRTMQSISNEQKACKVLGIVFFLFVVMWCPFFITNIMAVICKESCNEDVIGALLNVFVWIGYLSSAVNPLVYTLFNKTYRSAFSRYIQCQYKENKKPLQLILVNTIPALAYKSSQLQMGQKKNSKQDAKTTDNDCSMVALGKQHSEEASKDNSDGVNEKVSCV
D(2) dopamine receptor (Homo sapiens), sequence (P14416 whole entry, looked up): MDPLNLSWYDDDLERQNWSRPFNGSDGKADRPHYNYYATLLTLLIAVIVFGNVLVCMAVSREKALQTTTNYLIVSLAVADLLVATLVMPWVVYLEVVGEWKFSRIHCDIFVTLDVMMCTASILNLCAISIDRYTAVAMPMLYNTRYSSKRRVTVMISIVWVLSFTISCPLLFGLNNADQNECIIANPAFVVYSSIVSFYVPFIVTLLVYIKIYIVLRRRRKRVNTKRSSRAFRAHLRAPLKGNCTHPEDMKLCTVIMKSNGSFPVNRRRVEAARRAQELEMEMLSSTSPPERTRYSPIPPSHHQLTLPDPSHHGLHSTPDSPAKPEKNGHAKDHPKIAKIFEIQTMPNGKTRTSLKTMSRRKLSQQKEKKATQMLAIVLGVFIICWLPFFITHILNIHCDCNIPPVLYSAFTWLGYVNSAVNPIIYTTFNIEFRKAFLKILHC
Beta-2 adrenergic receptor (Homo sapiens), sequence (P07550 whole entry, looked up): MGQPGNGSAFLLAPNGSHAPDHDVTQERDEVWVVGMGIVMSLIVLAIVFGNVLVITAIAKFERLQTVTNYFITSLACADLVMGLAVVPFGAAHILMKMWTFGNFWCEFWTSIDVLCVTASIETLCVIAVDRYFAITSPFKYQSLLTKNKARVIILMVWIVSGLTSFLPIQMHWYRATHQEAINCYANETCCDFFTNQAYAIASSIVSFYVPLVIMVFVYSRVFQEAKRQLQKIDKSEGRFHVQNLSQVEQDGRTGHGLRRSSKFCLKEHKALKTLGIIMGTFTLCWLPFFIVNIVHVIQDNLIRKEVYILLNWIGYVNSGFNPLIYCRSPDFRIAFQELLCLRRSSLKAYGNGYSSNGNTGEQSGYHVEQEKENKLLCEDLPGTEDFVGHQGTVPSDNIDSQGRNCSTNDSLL

As for `O=C(O)c1ccccc1O`, the Potency entry in assay [1], in assay [2], in assay [3], in assay [4], in assay [5] and in [6] was “inactive” in each case. For the same compound, the Potency entry in [7] and in [8] was “inactive” throughout.
Take `Oc1ccc(Cl)cc1Cl`: the Potency result in assay [1], in assay [2], in [4], in [9], in assay [10] and in [11] was “inactive” each time. Besides, the Potency entry in assay [12], in [13], in assay [14], in assay [15], in assay [16] and in assay [17] was “inactive” in each case. Also, the Potency result in [18], in assay [5], in [6], in assay [7], in assay [19] and in assay [20] was “inactive” each time.
Regarding `CC(C)CC(C)(c1ccc(O)cc1)c1ccc(O)cc1`, the Potency in [1] was 27.4 µM (active) and 38.6 µM (active); in assay [11] it was “inactive and 36.3 µM (active)”. The Potency entry in assay [2], in assay [3], in [9], in [10], in assay [13] and in [14] was “inactive” in each case. Besides, the Potency result in assay [16], in [17], in assay [18], in [7] and in assay [20] was “inactive” throughout.
For the compound `CCCCCc1cc(O)cc(O)c1`, the Potency entry in assay [1], in assay [2], in [3], in assay [4], in assay [12] and in assay [14] was “inactive” each time. Moreover, the Potency result in [15], in assay [16], in assay [17], in assay [18], in [7] and in assay [19] was “inactive” each time. For the same compound, the Potency result in [20] and in [8] was “inactive” throughout.
As to `CC[N+](CC)(CC)CC`, the Potency result in assay [1], in assay [2], in assay [3], in assay [4], in [11] and in assay [13] was “inactive” throughout. Besides, the Potency entry in assay [15], in [16], in assay [18], in assay [5], in assay [6] and in assay [7] was “inactive” in each case. The Potency entry in assay [19], in assay [20] and in [8] was “inactive” in each case.
As for `ClC(Cl)c1ccccc1`, the Potency result in assay [1], in assay [2], in [3], in assay [11], in assay [12] and in [13] was “inactive” each time. Further, the Potency result in assay [15], in [16], in [17], in assay [18], in assay [5] and in assay [7] was “inactive” throughout. Moreover, the Potency result in [19] and in assay [20] was “inactive” in each case.
Consider `CCCN(CCOc1c(Cl)cc(Cl)cc1Cl)C(=O)n1ccnc1`, for which the Potency result in assay [1], in assay [2], in [3], in assay [11], in assay [12] and in assay [13] was “inactive” each time. For the same compound, the Potency result in [14], in [15], in [16], in assay [17], in assay [18] and in assay [6] was “inactive” in each case. The Potency entry in assay [7] and in assay [20] was “inactive” in each case. In addition, the Potency in assay [5] was 27.9 µM (active) and 48.6 µM (active).
Turning to `Nc1ccccc1`, the Potency entry in assay [1], in [2], in assay [4], in [9], in assay [10] and in assay [11] was “inactive” each time. Besides, the Potency result in assay [12], in assay [13], in assay [15], in assay [16], in [17] and in [5] was “inactive” in each case. The Potency entry in [6], in assay [7], in assay [19], in [20] and in assay [8] was “inactive” throughout.
